Laboratory results published in PubChem BioAssay AID590 (National Center for Advancing Translational Sciences (NCATS), 2007).
The whole screen tested about 59,000 compounds, of which about 6,500 (11%) were called active. Inconclusive results (about 15%) are left out. Rule as the data show it: active = max dye-equivalent concentration above about 10 nM; inconclusive = mostly about 1.1 nM to 9.6 nM; inactive = weaker than that. What follows is part of a selection rich in actives, with near analogues and random picks from the rest. Some compounds were tested as several samples or in several runs, with calls that do not always agree.

Test: qHTS Assay for Spectroscopic Profiling in A350 Spectral Region
Settings: Compound autofluorescence, 340/450 nm, Alexa 350 dye-equivalents; stronger effect = higher value
Text: NIH Molecular Libraries Screening Centers Network [MLSCN]
NIH Chemical Genomics Center [NCGC]
Occasionally, the artifactual effect may originate from the compounds own spectral or other biophysical properties which generally tend to track its assay concentration. Pre-screening/profiling the library with respect to the compounds spectral properties should help one exclude false positives early on. While the most informative fluorescent profiling data set is obtained by performing a full excitation and emission scan of each well by using a monochromator-based plate reader, such an approach is practical only on a very limited scale as scanning each well requires long time. An alternative approach, applied here, is to perform plate reader scans using selected excitation and emission wavelength pairs to generate a multidimensional relational database that correlates compound concentration and the respective relative fluorescence intensity at a given wavelength set. A standard curve of Alexa 350 (A 350) present on each plate as six-point concentration series, was used to compute a normalized fluorescence response, termed dye-equivalent concentration, for each compound at each concentration.
NCGC Assay Protocol Summary:
100 mM Tris buffer, pH 8.0
The wells in columns 1 through 4 of a Kalypsys polypropylene 1536-well compound plate were filled with standard solutions of fluorophore corresponding to the spectral region of interest. Solutions of A 350 were placed in the following wells: I1, J1: 3 mM, I2, J2: 300 uM, I3, J3: 30 uM, I4, J4: zero (DMSO), K1, L1: 3 uM, K2, L2: […], K3, L3: 300 nM, K4, L4: zero (DMSO).
Six uL of buffer were dispensed to 1536-well Greiner black plates. Compounds and dye standards (23 nL) were transferred via Kalypsys PinTool. The plates were incubated for 15 min at room temperature, and then read on ViewLux (Perkin-Elmer) High-throughput CCD imager using 340 nm and 450 nm excitation and emission filter set.
Keywords: NIH Roadmap, MLSCN, MLI, MLSMR, qHTS, NCGC, A350, A-350, Fluorescent Profiling.

| SMILES | max dye-equivalent concentration | outcome |
| --- | --- | --- |
| O=C(c1cc(-c2ccncc2)nc2ccccc12)N1CCC2(CC1)OCCO2 | inactive | – |
| Cc1ccc(Cn2nnnc2CN2CCC(n3nnc4ccccc43)CC2)cc1 | inactive | – |
| CC(C)(O)/C=C\C(=O)[C@](C)(O)[C@H]1[C@H](O)C[C@]2(C)[C@@H]3CC=C4[C@@H](C=C(O)C(=O)C4(C)C)[C@]3(C)C(=O)C[C@@]12C | inactive | – |
| CCOC(=O)c1c(N)n(Cc2ccccc2)c2nc3ccccc3nc12 | 1500 nM (active) | – |
| O=C(O)C(=O)Cc1ccc2c(c1)OCO2 | inactive | – |
| CC[N+]1(C)CCCC(OC(=O)C(O)(c2ccccc2)c2ccccc2)C1 (stereo unspecified) | inactive | – |
| Cc1ccc(S(=O)(=O)O[C@H]2CN3CCC2CC3)cc1 | inactive | – |
| COC(=O)COc1cc(C)cc2oc(=O)c3c(c12)CCCC3 | inactive | – |
| CSC1=NP(=S)(SC)N(C)c2nc3n(c21)CCC3 (stereo unspecified) | 26 nM (active) | – |
| N[C@H](C(=O)O)c1cc(=O)[nH]o1 | inactive | – |
| C[C@]12CC[C@H](O)CC1=CC[C@@H]1[C@H]2CC[C@]2(C)C(=O)CC[C@H]12 | inactive | – |
| CC[C@]1(O)C(=O)OCc2c1cc1n(c2=O)Cc2cc3ccccc3nc2-1 | 2600 nM (active) | – |
| c1ccc2c(c1)[I+]c1ccccc1-2 | inactive | – |
| CS(=N)(=O)CC[C@H](N)P(=O)(O)O (stereo partly specified) | inactive | – |
| CN1[C@@H]2CC[C@H]1CC(OC(=O)c1cc(Cl)cc(Cl)c1)C2 (stereo partly specified) | inactive | – |
| C[N+]1(C)C2CC(OC(=O)C(CO)c3ccccc3)CC1[C@@H]1O[C@H]21 (stereo partly specified) | inactive | – |
| NC(=O)c1ccc(OC[C@H](O)CN2CC=C(c3ccc(F)cc3)CC2)cc1 | inactive | – |
| C[C@@]12CC[C@H]3[C@@H](CC[C@]4(O)C[C@H](O)CC[C@@]34C=O)[C@]1(O)CC[C@@H]2C1=CC(=O)OC1 | inactive | – |
| c1ccc(CN2CC[C@@]3(CCCNC3)C2)cc1 | 13 nM (active) | – |
| CCN(CC)CCn1ncc2c(N)ncnc21 | inactive | – |
| CC(=O)O[C@H]1CC[C@@]2(C)[C@@H](CC[C@H]3[C@H]2CC(=O)[C@]2(C)[C@@H]3C[C@@H](N3CC3)[C@H]2C(C)=O)C1 | inactive | – |
| c1csc(CN2CCCC3(CCNCC3)C2)n1 | inactive | – |
| C[C@H]1CC[C@@]2(NC1)O[C@@H]1C[C@H]3[C@@H]4CC=C5C[C@@H](O)CC[C@]5(C)[C@@H]4CC[C@]3(C)[C@@H]1[C@@H]2C | inactive | – |
| CC1=CC(=O)C2=C(C)C[C@H](O)[C@@H]3[C@@H](OC(=O)[C@H]3C)[C@H]12 | inactive | – |
| C=CCN1C(=O)C2(C(C(=O)OCC)=C(N)Oc3c2c(=O)oc2ccccc32)c2ccccc21 (stereo unspecified) | inactive | – |

| SMILES | max dye-equivalent concentration | outcome |
| --- | --- | --- |
| COc1cc(C[C@H](C)N)c(OC)cc1I | inactive | – |
| Cc1cccc(-n2c(C)nc3cc(C(=O)N4CCC5(CC4)OCCO5)ccc32)c1 | inactive | – |
| c1ccc(N2CC[C@@]3(CCCNC3)C2)nc1 | inactive | – |
| NCCc1c[nH]c2ccc(O)cc12 | inactive | – |
| CC(C)(O)[C@H]1[C@H]2OC(=O)[C@@H]1[C@]1(O)C[C@H]3O[C@]34C(=O)O[C@H]2[C@]14C | inactive | – |
| CN1CCN(C(=O)O[C@@H]2c3nccnc3C(=O)N2c2ccc(Cl)cn2)CC1 | inactive | – |
| C[C@]12CC[C@H](O)C[C@@H]1CC[C@H]1[C@H]2CC[C@]2(C)C(=O)CC[C@@H]12 | 64 nM (active) | inactive |
| N[C@@H](Cc1c[nH]c2ccccc12)c1nnc(SCc2c(F)cccc2Cl)o1 | inactive | – |
| CC(C)CCC1(CCN)C(=O)NC(=O)NC1=O | inactive | – |
| C/C(CCc1c[nH]c2ccccc12)=N\O | 16 nM (active) | – |
| CCN1C[C@]2(C)CC[C@H](O)[C@@]34[C@@H]5CC6[C@@H](OC)C[C@@](O)([C@@H]5[C@@H]6O)[C@H](C[C@@H]23)[C@H]14 | inactive | – |
| O=C(Nc1cccc(F)c1)N1CC[C@@]2(CCCN(C(=O)Oc3ccccc3)C2)C1 | inactive | – |
| O=C(c1cc2nc(-c3ccccc3)cc(-c3ccccc3)n2n1)N1CCC2(CC1)OCCO2 | 48 nM (active) | – |
| CCN1c2nc3c(C)cccn3c(=O)c2CC2(C(=O)N(C)C(=O)N(C)C2=O)C1C (stereo unspecified) | 38 nM (active) | – |
| CCCCCCN=C(CC)c1c(O)n(CCCC)c(=O)[nH]c1=O | inactive | – |
| CCOC(=O)c1c(-c2ccccc2)oc2ccc(OC(=O)N(C)C)cc12 | 53 nM (active) | – |
| NC[C@H](O)c1ccc(O)cc1 | inactive | – |
| NCCc1ccc(S(=O)(=O)F)cc1 | inactive | – |
| CC(=O)c1c(O)c(C)c(O)c(Cc2c(O)c3c(c(C(=O)/C=C\c4ccccc4)c2O)OC(C)(C)C=C3)c1O | inactive | – |
| C[C@@]12CC[C@H](O)C[C@@H]1CC[C@@H]1[C@@H]2CC[C@@]2(C)[C@@H](C3=CC(=O)OC3)[C@H](O)C[C@]12O | inactive | – |
| NCC[Se][Se]CCN | inactive | – |
| O=C1C2CCN(CC2)C1(CO)CO | inactive | – |
| C[C@H](Br)C(=O)N[C@H](CO)C(=O)O | inactive | – |
| c1csc(CN2CC3(CCNCC3)C2)n1 | inactive | – |
| CC[C@@](O)(C(=O)O)c1cc2n(c(=O)c1CO)Cc1cc3ccccc3nc1-2 | 920 nM (active) | – |
